{
  "source": "PubChem BioAssay (NCI)",
  "note": "Compounds without any hit were thinned out: in the full panel of roughly 83,000, 20% have a hit.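 Cell lines were cultured in 96-well plates, exposed to a single compound concentration, and assessed for percent growth 48 hours later.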 Values without a mark were called inactive. The source made the active and inactive calls. Rule for the calls: active = growth percent below 10; inactive = the rest.",
  "data": [
    {"test_system": "HL-60(TB) leukemia", "assay": "NCI-60 one-dose screen, 48 h (100 = growth as untreated, 0 = no growth, -100 = all killed)", "details": "10 µM unless noted", "values": [
      {"compound": "COc1cc(/C=C/C(=O)c2cc(OC)c(OC)c(OC)c2)ccc1Oc1nc(Nc2ccc(F)cc2)nc(N(C)C)n1", "growth": "-7.15% (active)"},
      {"compound": "O=C1CCC(N2C(=O)c3cccc(NCCOCCOCCOCCC(=O)NCCCC(=O)NC(c4ccc5c(c4)OCO5)c4cc(Cl)c5cccnc5c4O)c3C2=O)C(=O)C1", "note": "(stereo not given)", "growth": "-14.1% (active)"},
      {"compound": "COc1c(F)ccc(C(=O)Nc2ccc3nc(NC(=O)C4CCCN(S(=O)(=O)c5ccc(C#N)cc5)C4)sc3c2)c1F", "note": "(stereo not given)", "growth": "115%"},
      {"compound": "O=C(c1ccc(O)cc1)C1[C@H](c2ccccc2Br)[C@@H](c2ccccc2)NC12C(=O)Nc1ccc(Cl)cc12", "note": "(stereo not given in full)", "growth": "-17.3% (active)"},
      {"compound": "Cc1ccc(NCC(=O)Cn2cc(COc3ccc(C=Nc4cnc5ccccc5c4)cc3)nn2)cc1", "growth": "101%"},
      {"compound": "CC(=O)Oc1ccc(/C=C/C(=O)N[C@@H](Cc2ccccc2)C(O)C(=O)NCc2ccccc2)cc1OC(C)=O", "note": "(stereo not given in full)", "growth": "79.4%"},
      {"compound": "FC(F)(F)c1cc2c(Cl)ncnc2n1CCN1CCOCC1", "growth": "7.02% (active)"},
      {"compound": "CCOP(=O)(OCC)O[C@H]1CC[C@]2(C)[C@H]3CC[C@@H]4[C@@H]([C@](C)(O)CCC=C(C)C)CC[C@@]4(C)[C@]3(C)CC[C@H]2C1(C)C", "growth": "0.463% (active)"},
      {"compound": "CCCCSc1nc(Nc2ccc(/C(C)=N/NC(N)=S)cc2)c(C#N)c(-c2ccc(OC)cc2)n1", "growth": "92.2%"},
      {"compound": "Cn1cc(-c2cc(N)n3nc(-c4c[nH]c5ccc(Br)cc45)cc3n2)c2cc(Br)cnc21", "growth": "-44.2% (active)"},
      {"compound": "COC1=C[C@@]23CCC(=O)N2CCc2cc4c(cc2[C@H]3[C@H]1OC(=O)C(C)(C)O)OCO4", "growth": "87%"},
      {"compound": "CC(=O)c1cc(C(=O)c2ccccc2)n2c1ccc1ccccc12", "growth": "94.7%"},
      {"compound": "CCCCCCCCc1ccc(C(=O)Nc2ccc(C)c(OP(=O)(O)O)c2)cc1", "growth": "78.4%"},
      {"compound": "O=S(=O)(c1nc(-c2ccc(Br)cc2)oc1-c1ccc(Cl)cc1)N1CCCC(O)C1", "note": "(stereo not given)", "growth": "31.4%"},
      {"compound": "COCOc1ccc2c(=O)c(C)c(C(=O)N[C@@H](Cc3ccccc3)C(O)C(=O)NCCc3ccc(OC)cc3)oc2c1", "note": "(stereo not given in full)", "growth": "102%"},
      {"compound": "COc1csc(/C=N/NC(=O)c2[nH]c3ccc(Br)cc3c2-c2ccccc2)c1", "growth": "-42.8% (active)"},
      {"compound": "COc1ccc(C(=O)/C=C/c2ccc3c(c2)OCCO3)cc1S(N)(=O)=O", "growth": "95.1%"},
      {"compound": "O=C(c1ccc(Cl)cc1)C1[C@H](c2ccccc2Cl)[C@@H](c2ccccc2)NC12C(=O)Nc1ccc(Cl)cc12", "note": "(stereo not given in full)", "growth": "-39.9% (active)"},
      {"compound": "C=C1CC[C@@H]2[C@]3(C)COC(c4cn[nH]c4-c4ccccc4)O[C@@H]3CC[C@@]2(C)[C@@H]1C/C=C1/C(=O)OCC1O", "note": "(stereo not given in full)", "growth": "8.64% (active)"},
      {"compound": "O=C(N=Nc1c(O)[nH]c2ccc(Br)cc12)c1ccc2nc(-c3ccccc3)[nH]c2c1", "growth": "30.9%"},
      {"compound": "COC(=O)c1cc(C(=O)C(Br)Br)n2c1ccc1c3ccccc3ccc12", "growth": "76.2%"},
      {"compound": "Cn1cc(-c2cc(N)n3nc(-c4c[nH]c5ccc(Cl)cc45)cc3n2)c2cc(Br)cnc21", "growth": "-60.4% (active)"},
      {"compound": "O=C1CC(Sc2n[nH]c(-c3ccncc3)n2)C(=O)N1c1ccc(Br)cc1", "note": "(stereo not given)", "growth": "101%"},
      {"compound": "COc1cncc(-c2ccc3ncnc(N4CCc5ccc(Cl)cc54)c3c2)c1", "growth": "-33.4% (active)"},
      {"compound": "COc1ccc(CCN2C(=O)/C(=C/c3csc(C#N)n3)SC2=S)cc1", "growth": "-23.8% (active)"},
      {"compound": "N#C/C(=C/c1ccc([N+](=O)[O-])cc1)c1nnc(NC(=O)c2ccc(-n3c(=O)[nH]c4ccccc4c3=O)cc2)s1", "growth": "99.3%"},
      {"compound": "OC(c1ccccc1)(c1ccccc1)C1CCN(c2ccc3nnc(Cl)n3n2)CC1", "growth": "-33.6% (active)"},
      {"compound": "COc1cc2c3c(n(CCCN4CCC[C@@H]4CO)c(=O)c2cc1OC)-c1cc2c(cc1C3=O)OCO2", "growth": "-15.4% (active)"},
      {"compound": "c1n[nH]cc1-c1nc2ccc3[nH]ncc3c2c2c1CC1(CC2)COC1", "growth": "29.1%"},
      {"compound": "O=C1Nc2cc(-c3ccc(NS(=O)(=O)c4ccc([N+](=O)[O-])cc4)cc3)ccc2/C1=C/c1ccc[nH]1", "growth": "13.7%"},
      {"compound": "O=c1c2ccccc2nc(COc2ccccc2)n1/N=C/c1ccc(F)cc1", "growth": "94.8%"},
      {"compound": "CC1=C(C(=O)Nc2ccccc2)C(c2ccc3ccccc3c2)n2c(nc3ccccc32)N1", "note": "(stereo not given)", "growth": "57.4%"},
      {"compound": "C=CC(=O)Nc1ccc(C(=O)/C=C/c2ccc(N(C)C)cc2)c(O)c1", "growth": "1.03% (active)"},
      {"compound": "Cc1ccc(-c2cc(-c3cc4ccccc4nc3Cl)[nH]c(=S)n2)cc1", "growth": "11.6%"},
      {"compound": "Cc1cc(C)cc(NC(=O)Cn2cc(COn3nnc4ccccc43)nn2)c1", "growth": "92.6%"},
      {"compound": "CCCCOc1ccc(NC(=O)c2sc3nc(C)ccc3c2N)cc1", "growth": "46.8%"},
      {"compound": "CN(C)CCOc1ccc(C(=O)C2[C@H](c3ccc(Cl)cc3)[C@@H](c3ccccc3)NC23C(=O)Nc2ccccc23)cc1", "note": "(stereo not given in full)", "growth": "35.1%"},
      {"compound": "COc1cc(C2C(C(=O)OCc3ccccc3)=C(C)Nc3nc4ccccc4n32)cc(OC)c1OC", "note": "(stereo not given)", "growth": "16.1%"},
      {"compound": "Cc1ccc(C(C(=O)NC2CCCCC2)N(Cc2ccccc2Cl)C(=O)c2ccc(CN3CCOCC3)o2)o1", "note": "(stereo not given)", "growth": "84.6%"},
      {"compound": "CC1=C(C(=O)c2ccccc2)C(c2cccc3ccccc23)n2c(nc3ccccc32)N1", "note": "(stereo not given)", "growth": "58.6%"}
    ]}
  ]
}
